How the values were obtained:
Test in all cases: log2 ratio of Biotin-Ahx-Ub-VS probe labelling (fragment/DMSO); higher = less target engagement (more negative = stronger competition), active = hit call of the paper (q ≤ 0.05, log2 ratio ≤ -1)
Details in all cases: compound concentration: 200 uM; treatment time: 3 h
[1] = biological target: T1, OTUD6B (UniProt Q8N6M0)
T1 sequence (whole entry): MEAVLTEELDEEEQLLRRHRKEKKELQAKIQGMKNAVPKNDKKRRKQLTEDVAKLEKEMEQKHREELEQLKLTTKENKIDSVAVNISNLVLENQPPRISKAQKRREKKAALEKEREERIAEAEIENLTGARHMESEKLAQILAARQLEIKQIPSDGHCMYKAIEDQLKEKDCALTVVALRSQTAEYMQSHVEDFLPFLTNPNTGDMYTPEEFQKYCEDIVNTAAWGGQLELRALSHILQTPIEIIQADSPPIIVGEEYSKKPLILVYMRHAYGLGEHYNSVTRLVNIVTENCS
Summary of the method: (§1)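 HEK293T lysate (495 µg per sample, in Tris/CHAPS/IGEPAL buffer with protease inhibitors) was treated in triplicate with fragment at 200 µM or with DMSO for 3 h. It was then treated with Biotin-Ahx-Ub-VS (0.5 µM final) for 1 h. Labelled DUBs were NeutrAvidin-enriched, digested with LysC and trypsin, and run by diaPASEF LC-MS/MS. Spectronaut label-free quantities were global-median-normalised. Values are average log2 ratios fragment/DMSO by unpaired t-test, using proteins with ≥2 unique peptides.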

[2] = biological target: T2, OTUD7B (UniProt Q6GQQ9)
T2 sequence (whole entry): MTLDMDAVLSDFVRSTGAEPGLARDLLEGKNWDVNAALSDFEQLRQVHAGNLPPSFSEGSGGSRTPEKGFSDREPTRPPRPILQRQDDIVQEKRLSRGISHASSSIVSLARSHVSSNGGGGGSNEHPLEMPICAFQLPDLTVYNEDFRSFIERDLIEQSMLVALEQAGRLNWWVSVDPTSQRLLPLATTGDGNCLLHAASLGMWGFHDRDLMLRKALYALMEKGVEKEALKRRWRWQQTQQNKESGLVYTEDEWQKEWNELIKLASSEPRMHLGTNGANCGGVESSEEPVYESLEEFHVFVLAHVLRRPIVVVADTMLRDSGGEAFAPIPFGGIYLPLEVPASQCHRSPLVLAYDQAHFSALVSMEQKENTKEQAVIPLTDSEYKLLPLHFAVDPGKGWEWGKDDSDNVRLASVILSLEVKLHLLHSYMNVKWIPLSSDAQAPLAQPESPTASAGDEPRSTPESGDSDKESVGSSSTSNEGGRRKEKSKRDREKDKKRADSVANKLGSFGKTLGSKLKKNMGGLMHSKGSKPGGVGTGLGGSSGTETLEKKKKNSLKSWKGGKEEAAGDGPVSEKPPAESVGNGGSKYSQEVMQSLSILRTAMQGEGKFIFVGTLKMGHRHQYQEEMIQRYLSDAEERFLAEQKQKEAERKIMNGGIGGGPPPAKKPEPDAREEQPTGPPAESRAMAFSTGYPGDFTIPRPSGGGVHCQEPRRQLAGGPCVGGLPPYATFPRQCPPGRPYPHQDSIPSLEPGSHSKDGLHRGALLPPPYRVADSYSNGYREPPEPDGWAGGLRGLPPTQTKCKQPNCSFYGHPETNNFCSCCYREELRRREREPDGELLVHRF
Summary of the method: as §1

[3] = biological target: PRPF8 (UniProt Q6P2Q9)
Summary of the method: as §1

[4] = biological target: T3, PSMD7 (UniProt P51665)
T3 sequence (whole entry): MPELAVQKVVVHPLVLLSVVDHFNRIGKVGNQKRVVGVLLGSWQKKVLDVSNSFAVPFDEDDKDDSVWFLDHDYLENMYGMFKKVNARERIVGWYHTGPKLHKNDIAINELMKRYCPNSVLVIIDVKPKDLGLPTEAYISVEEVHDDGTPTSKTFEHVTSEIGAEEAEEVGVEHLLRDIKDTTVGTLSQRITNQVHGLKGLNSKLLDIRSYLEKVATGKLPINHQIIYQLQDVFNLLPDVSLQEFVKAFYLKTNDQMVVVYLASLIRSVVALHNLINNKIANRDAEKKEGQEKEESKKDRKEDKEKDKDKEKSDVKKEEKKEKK
Summary of the method: as §1

[5] = biological target: UCHL1 (UniProt P09936)
Chain of UCHL1 (P09936 whole entry, looked up): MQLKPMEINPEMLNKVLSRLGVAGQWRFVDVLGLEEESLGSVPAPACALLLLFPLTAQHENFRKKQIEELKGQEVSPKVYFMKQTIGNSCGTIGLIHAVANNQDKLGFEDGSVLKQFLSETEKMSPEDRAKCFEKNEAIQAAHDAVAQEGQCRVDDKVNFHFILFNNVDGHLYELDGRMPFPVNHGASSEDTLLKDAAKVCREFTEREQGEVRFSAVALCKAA
Summary of the method: as §1

[6] = biological target: T4, UCHL3 (UniProt P15374)
T4 sequence (whole entry): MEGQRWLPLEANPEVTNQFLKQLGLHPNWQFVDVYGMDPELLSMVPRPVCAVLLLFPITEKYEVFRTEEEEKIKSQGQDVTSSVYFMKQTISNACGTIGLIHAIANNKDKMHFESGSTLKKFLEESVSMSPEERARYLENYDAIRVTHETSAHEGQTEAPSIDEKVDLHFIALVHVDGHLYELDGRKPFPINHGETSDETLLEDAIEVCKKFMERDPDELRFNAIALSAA
Summary of the method: as §1

[7] = biological target: T5, UCHL5 (UniProt Q9Y5K5)
T5 sequence (whole entry): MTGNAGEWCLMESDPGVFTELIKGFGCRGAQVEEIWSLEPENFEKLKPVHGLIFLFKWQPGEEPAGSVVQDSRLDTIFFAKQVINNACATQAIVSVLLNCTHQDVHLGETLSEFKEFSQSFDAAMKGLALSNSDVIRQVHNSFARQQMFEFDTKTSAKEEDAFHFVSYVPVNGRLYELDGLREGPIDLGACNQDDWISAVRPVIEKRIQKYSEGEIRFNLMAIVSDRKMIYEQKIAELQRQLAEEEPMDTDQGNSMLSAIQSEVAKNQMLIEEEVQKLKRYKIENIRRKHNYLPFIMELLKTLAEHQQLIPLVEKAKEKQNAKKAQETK
Summary of the method: as §1

[8] = biological target: USP10 (UniProt Q14694)
Chain of USP10 (Q14694 whole entry): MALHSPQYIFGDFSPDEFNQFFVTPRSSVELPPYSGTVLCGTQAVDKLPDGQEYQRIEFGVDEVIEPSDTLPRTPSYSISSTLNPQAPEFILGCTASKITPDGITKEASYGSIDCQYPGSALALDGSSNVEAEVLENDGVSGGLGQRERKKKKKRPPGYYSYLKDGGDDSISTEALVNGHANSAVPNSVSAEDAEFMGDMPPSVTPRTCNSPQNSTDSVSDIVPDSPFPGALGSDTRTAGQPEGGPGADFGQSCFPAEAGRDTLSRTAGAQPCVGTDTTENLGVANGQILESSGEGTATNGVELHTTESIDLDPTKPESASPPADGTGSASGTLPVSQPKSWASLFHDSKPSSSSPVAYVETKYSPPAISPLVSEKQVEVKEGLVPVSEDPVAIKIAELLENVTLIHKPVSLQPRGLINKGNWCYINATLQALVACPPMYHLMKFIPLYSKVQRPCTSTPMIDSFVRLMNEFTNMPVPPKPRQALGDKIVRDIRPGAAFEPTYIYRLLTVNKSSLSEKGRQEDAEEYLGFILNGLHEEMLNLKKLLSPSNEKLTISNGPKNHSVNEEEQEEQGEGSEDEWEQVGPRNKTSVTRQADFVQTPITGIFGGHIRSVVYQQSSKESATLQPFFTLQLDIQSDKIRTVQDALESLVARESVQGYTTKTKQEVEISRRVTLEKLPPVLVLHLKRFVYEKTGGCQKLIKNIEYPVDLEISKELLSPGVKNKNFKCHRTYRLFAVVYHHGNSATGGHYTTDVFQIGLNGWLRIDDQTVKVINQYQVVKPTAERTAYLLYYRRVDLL
Summary of the method: as §1

[9] = biological target: T6, USP15 (UniProt Q9Y4E8)
T6 sequence (whole entry): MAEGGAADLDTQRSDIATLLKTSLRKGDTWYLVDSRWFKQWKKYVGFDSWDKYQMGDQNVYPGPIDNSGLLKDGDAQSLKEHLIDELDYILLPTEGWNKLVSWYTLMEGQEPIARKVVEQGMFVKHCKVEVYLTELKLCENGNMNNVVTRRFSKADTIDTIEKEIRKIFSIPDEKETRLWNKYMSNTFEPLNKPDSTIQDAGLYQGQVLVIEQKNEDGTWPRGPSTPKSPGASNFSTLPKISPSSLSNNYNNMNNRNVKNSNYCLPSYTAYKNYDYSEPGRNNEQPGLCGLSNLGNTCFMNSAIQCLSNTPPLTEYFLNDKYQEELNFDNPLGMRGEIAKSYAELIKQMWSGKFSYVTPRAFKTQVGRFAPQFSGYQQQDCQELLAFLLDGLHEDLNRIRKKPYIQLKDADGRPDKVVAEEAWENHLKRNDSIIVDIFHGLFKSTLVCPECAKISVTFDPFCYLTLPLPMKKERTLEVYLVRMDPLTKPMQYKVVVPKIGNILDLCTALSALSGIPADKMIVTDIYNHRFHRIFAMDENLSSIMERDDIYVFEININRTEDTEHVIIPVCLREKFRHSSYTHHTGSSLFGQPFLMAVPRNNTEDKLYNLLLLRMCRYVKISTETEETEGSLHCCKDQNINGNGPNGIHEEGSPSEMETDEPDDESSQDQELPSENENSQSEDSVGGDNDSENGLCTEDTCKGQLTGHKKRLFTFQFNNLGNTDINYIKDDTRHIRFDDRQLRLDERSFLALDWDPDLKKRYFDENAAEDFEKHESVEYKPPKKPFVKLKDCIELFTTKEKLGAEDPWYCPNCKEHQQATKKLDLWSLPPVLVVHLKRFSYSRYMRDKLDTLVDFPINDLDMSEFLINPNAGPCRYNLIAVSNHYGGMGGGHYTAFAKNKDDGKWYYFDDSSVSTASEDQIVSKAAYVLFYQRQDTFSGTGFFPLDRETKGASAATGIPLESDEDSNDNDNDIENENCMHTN
Summary of the method: as §1

[10] = biological target: USP16 (UniProt Q9Y5T5)
Chain of USP16 (Q9Y5T5 whole entry, looked up): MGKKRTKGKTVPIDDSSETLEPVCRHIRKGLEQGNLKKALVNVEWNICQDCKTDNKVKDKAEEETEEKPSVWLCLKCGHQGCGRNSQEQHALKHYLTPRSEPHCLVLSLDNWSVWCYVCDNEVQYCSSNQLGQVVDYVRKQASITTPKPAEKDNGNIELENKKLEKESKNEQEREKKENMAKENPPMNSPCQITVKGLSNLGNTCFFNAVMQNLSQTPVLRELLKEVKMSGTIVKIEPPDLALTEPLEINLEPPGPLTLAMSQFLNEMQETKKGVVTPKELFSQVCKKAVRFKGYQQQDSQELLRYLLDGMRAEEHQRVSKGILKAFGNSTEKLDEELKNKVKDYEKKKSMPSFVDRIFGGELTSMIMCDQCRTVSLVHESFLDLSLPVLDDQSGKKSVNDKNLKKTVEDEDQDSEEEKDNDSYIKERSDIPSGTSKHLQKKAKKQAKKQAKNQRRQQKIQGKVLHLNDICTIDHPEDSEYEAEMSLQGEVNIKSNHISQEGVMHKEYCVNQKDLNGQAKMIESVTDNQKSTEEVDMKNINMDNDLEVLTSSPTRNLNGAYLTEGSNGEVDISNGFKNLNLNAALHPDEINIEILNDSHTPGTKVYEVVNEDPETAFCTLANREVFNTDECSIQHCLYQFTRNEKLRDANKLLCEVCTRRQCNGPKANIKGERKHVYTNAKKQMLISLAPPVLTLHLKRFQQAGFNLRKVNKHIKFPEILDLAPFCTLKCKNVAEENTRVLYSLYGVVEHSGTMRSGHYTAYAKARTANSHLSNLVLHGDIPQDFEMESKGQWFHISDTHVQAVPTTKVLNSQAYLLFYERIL
Summary of the method: as §1

Measured: log2 ratio of Biotin-Ahx-Ub-VS probe labelling

N#Cc1ccccc1N1CCN(C(=O)CCl)CC1
active: [5] -2.04
inactive: [1] -0.533 | [2] -0.626 | [3] -0.322 | [4] -0.0914 | [6] -0.341 | [7] -0.894 | [8] -0.051 | [9] -0.781 | [10] -0.37

From the supplement of paper PMC11732987, “Enantioselective OTUD7B fragment discovery through chemoproteomics screening and high-throughput optimisation” (Communications Chemistry, 2025)
